In the library only some 7.3% were active in any assay of this set; here they are far more common.
Tau fluor counter – counter-screen for tau fibril formation inhibitors | Potency, µM (titrated, usually from 57.7 µM), inactives show top-dose activity change, negative = decrease | 280,000 tested, 0.93% active | tau K18 P301L Alexa594 fluorescence, heparin fibrillization; also: nearly all actives have a fitted effect of over 55% in size
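Human tau K18 P301L (15 uM unlabeled, 0.24 uM Alexa 594-labeled) in 100 mM sodium acetate pH 7 with 20 uM heparin, 6 hr at 37 C. ThT 30 uM added, 1 hr ambient; Alexa 594 FP and total fluorescence read at 555/632 nm.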
Tau FP inhib – tau fibrillization inhibition (FP); P10636; K18 P301L tau heparin fibrillization, Alexa594 FP, 6 h; Potency, µM (highest dose often 57.7 µM), without a hit: top-dose activity, negative = inhibition, hits mostly inhibitors; 280,000 tested, 0.39% active; also: nearly all actives have a fitted effect of over 55% in size
Target sequence (P10636 561-689 P618L limits assumed): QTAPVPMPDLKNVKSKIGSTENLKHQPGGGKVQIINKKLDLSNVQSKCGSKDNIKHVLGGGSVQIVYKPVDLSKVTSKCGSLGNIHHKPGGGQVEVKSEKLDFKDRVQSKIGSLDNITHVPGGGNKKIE
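Compound effects on tau fibrillization are measured by Alexa 594 fluorescence polarization (ex 555, em 632 nm). K18 P301L tau is used at 15 uM with 0.24 uM labeled tracer, and 20 uM heparin induces aggregation over 6 hr at 37 C.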
Tau ThT inhib – blocks human tau fibril formation measured by thioflavin T; recombinant tau K18 P301L (four-repeat tau fragment), heparin-induced fibrillization, ThT fluorescence; Potency, µM (titrated, usually from 57.4 µM), inactives show at the top dose activity, negative = inhibition, actives largely listed as inhibitors; AID 1460; 270,000 tested, 2.1% active; P10636; also: nearly all actives have a fitted effect of over 55% in size
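Heparin-induced (20 uM) aggregation of recombinant human K18 P301L tau, 15 uM unlabeled with 0.24 uM labeled, pH 7 acetate buffer, 6 hr at 37 C with compound. Fibrils quantified by 30 uM ThT fluorescence after 1 hr ambient incubation.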
VP16 counter – Gal4-VP16 reporter inhibition counter-screen | Drosophila S2 Gal4-VP16 UAS-luciferase, luminescence, 20 h | Potency, µM (titrated, usually from 53.6 µM), inactives show at the highest dose activity, negative = inhibition, most hits filed as inhibitors | 310,000 tested, 3.5% active | AID 2546;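 also: Gal4-VP16 expression switched on by copper sulfate through the metallothionein promoter; nearly all actives have a fitted effect of over 50% in size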
RORgamma inh – blocks mouse ROR gamma transcriptional activity; Potency, µM (highest dose often 53.6 µM), for the others: at the top dose activity change, negative = inhibition, most hits filed as inhibitors; 310,000 tested, 5.4% active; P51450; Drosophila S2 Gal4-RORgamma UAS-luciferase reporter, 20 h; also: nearly all actives have a fitted effect of over 60% in size
Target sequence (P51450 whole entry, looked up, the tested form may be a part): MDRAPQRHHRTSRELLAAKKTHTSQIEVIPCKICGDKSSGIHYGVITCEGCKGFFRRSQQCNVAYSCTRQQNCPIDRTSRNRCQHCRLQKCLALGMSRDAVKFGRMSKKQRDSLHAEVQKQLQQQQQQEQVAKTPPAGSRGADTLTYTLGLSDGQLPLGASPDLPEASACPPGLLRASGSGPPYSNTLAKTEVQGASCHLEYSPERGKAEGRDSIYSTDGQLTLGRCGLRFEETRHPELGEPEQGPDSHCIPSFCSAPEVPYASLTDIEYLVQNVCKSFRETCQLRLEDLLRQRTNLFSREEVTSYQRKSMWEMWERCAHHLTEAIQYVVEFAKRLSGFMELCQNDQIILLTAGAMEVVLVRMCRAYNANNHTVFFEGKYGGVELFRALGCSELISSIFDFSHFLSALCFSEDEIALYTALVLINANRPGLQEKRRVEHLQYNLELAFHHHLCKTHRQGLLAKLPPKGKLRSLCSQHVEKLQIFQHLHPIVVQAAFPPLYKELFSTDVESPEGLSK
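Drosophila Schneider cells stably carrying a metallothionein-driven Gal4 DBD–ROR gamma fusion and a UAS-Photinus luciferase reporter were exposed to compound for 1 hr, then induced with copper sulfate (700 uM final) for 20 hr at ambient temperature before luminescence reading.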
Starred values were filed as active, the others as inactive; ? = inconclusive; · = not tested or not shown; ! = a repeat was not active; [ ] = remark or other dose. Calls follow the shape of the dose curve; as a rule, active = well fitted curve in the direction sought with a large enough effect; inconclusive = small, poorly fitted or top-dose-only effect, or another doubt; inactive = no such curve, though single readings can be large; an effect the other way counts as inactive or inconclusive. % is scaled to controls: 0 for no effect and ±100 for the full control effect; potency is read from the fitted curve at half-maximal effect.

SMILES	Tau fluor counter	Tau FP inhib	Tau ThT inhib	VP16 counter	RORgamma inh
O=[N+]([O-])c1cc(-c2ccc(C(=S)N3CCOCC3)o2)ccc1Cl	?	?	14.1µM*	28.8%	-23.7%
O=C1C(Nc2ccccc2)=C(N2CCCCC2)C(=O)c2ccccc21	-25.6%	?	17.8µM*	6.0%	40.2%
O=C(Cc1cccs1)N1CCN(c2ccc([N+](=O)[O-])cc2)CC1	-16.7%	-2.2%	3.55µM*	7.1%	?
CCCN(CCC)C(=S)NC(=O)c1ccc(Cl)cc1Cl	-6.1%	-0.1%	-14.6%	0.891µM*	0.282µM*
CCN(CC)c1ccc(/C=C(\C#N)C(=O)c2ccc(Br)cc2)cc1	?	-9.3%	?	?	?
CCNC(=S)N(Cc1ccccc1)Cc1nc2ccccc2c(=O)[nH]1	4.6%	5.7%	3.2%	7.08µM*	6.31µM*
O=C(CSc1cccc2cccc(Cl)c12)NC1=NCCS1	-21.3%	-17.6%	-12.0%	11.2µM*	10µM*
C(=C\c1nc(-c2cccnc2)no1)/c1ccccc1	-8.3%	-7.7%	-1.7%	?	4.47µM*
COc1ccc(C(=O)Nc2nnc(SCC(=O)NCc3ccco3)s2)c(OC)c1	·	·	·	10µM*	11.2µM*
Cc1ccc(CNC(=O)C2CCN(S(=O)(=O)c3c(C)noc3/C=C/c3ccccc3F)CC2)o1	-5.7%	0.4%	-0.1%	·	·
S=c1nc(-c2ccccc2)n(Cc2ccco2)c2c1CCCC2	-12.9%	-4.3%	?	?	17.8µM*
O=C(NNS(=O)(=O)c1ccc(C(F)(F)F)cc1)c1cnn(-c2ccccc2)c1C(F)(F)F	-18.1%	-2.4%	-16.2%	-6.1%	5.6%
O=C(Nc1ccc(Cl)cc1)c1ccc2c(c1)N(Cc1ccccc1)C(=O)c1ccccc1S2(=O)=O	?	?	5.3%	·	·
Cc1ccc(S(=O)(=O)c2[nH]c(-c3ccccc3)nc2SCC(=O)O)cc1	1.4%	-1.3%	3.7%	·	·
COCCn1c(SCC(=O)Nc2cccc(S(N)(=O)=O)c2)nc2cc(Cl)ccc2c1=O	-14.2%	7.0%	-2.5%	3.9%	34.9%
O=S(=O)(Nc1ccc(O)c(Sc2nc3ccccc3s2)c1)c1cc(Cl)ccc1Cl	10µM*[quencher]	?	?	·	·
O=c1cc(-c2ccccc2)nc2cc(-c3ccc(Br)cc3)[nH]n12	·	·	·	-22.0%	-6.9%
COc1cccc(/C=N/Nc2nc3ccccc3[nH]2)c1OC	-26.7%	12.4%	?	?	?
COc1ccc(NS(=O)(=O)c2ccc3nc(-c4ccccc4)[nH]c3c2)cc1	?	?	6.2%	·	·
O=C(O)Cn1c2ccccc2c2n[nH]c(=S)nc21	·	·	·	8.6%	-34.9%[1.91 µM]
CCC(=O)NC(=S)Nc1ccc(NC(=O)COc2ccc(Cl)cc2Cl)cc1	-22.0%	1.3%	-21.4%	?	11.2µM*
O=[N+]([O-])c1cc2c(cc1/C=N/n1c(-c3ccccc3)n[nH]c1=S)OCO2	-18.6%	7.4%	?	?	5.62µM*
COc1ccc(/C=C(/C(=O)c2cccs2)N2C=CC=CC2=C(C#N)C#N)cc1	-29.4%	?	28.2µM*	2.82µM*	2.24µM*
C/C(=N\NC(=O)c1ccncc1)c1cccs1	-5.0%	-2.0%	-6.2%	29.1%[10 µM]	?
O=[N+]([O-])c1cccc(-c2ccc(C(=S)N3CCOCC3)o2)c1	9.4%	-9.5%	11.8%	-29.0%	-10.6%
SMILES	Tau fluor counter	Tau FP inhib	Tau ThT inhib	VP16 counter	RORgamma inh
Cn1nnc2c(N3CCN(c4ccccc4F)CC3)ncnc21	0.5%	-13.4%	-7.7%	·	·
COc1ccc(NC(=O)c2cc(C3CC3)nc3c2c(C)nn3-c2ccccc2)c(OC)c1	-27.6%	-9.6%	-3.7%	·	·
CCC(=O)Nc1ccc(SC#N)cc1C	-22.1%	?	8.91µM*	?	12.6µM*
CCn1c(-c2ccccc2)c(C(=O)CCl)c2ccccc21	-7.2%	9.8%	?	?	11.2µM*
CC(C)C[C@H](NC(=O)c1[nH]cnc1C(=O)N[C@@H](C)C(=O)OCc1ccccc1)C(=O)OC(C)(C)C	·	·	·	15.8µM*	7.08µM*
CNC(=S)Nc1cc(Cl)ccc1Oc1ccccc1	-5.6%	-2.5%	2.9%	?	14.1µM*
CCN1CCN(C(=O)c2c(C)nn(-c3ccc(F)cc3)c2-n2cccc2)CC1	-6.7%	-0.2%	-2.0%	·	·
O=C(NCCc1c[nH]c2ccccc12)c1cc2sccc2n1Cc1ccccc1	8.91µM*[quencher]	-7.4%	-18.1%	-8.9%	11.0%
C=CCSc1nc(N(CC)CC)c2sccc2n1	-11.1%	-5.2%	-17.3%	-16.9%	11.2µM*
Cc1ccc(O)c(C(=O)/C=C/c2ccc3c(c2)OCCCO3)c1	1.2%	-0.2%	14.6%	1.8%	0.0%
CCc1ccc(Cn2c(CNS(=O)(=O)c3ccc4c(c3)CCCC4)nc3cccnc32)cc1	-17.5%	10.6%	-12.7%	·	·
CO/N=C(/C(=O)N[C@@H]1C(=O)N2C(C(=O)O)=CCS[C@H]12)c1csc(N)n1	·	·	·	0.7%	-2.0%
CCc1oc(C(=O)O)cc1CN(CC)CC	2.3%	0.7%	1.9%	9.0%	-1.1%
CC1=C(C(N)=O)C(c2cccs2)NC(=S)N1 (configuration not stated)	5.9%	?	5.1%	6.5%	-8.0%
CC(=O)C1=C(c2ccccc2)N(C(C)=O)n2c(nnc2C2CCCCC2)S1	-11.4%	-17.3%	?	·	·
O=[N+]([O-])c1ccccc1-c1ccc(C(=S)N2CCCCC2)o1	?	-12.3%	?	22.7%	-17.8%
NC(=S)N/N=C/c1ncc(C(F)(F)F)cc1Cl	-12.8%	-10.1%	-20.0%	0.501µM*	0.631µM*
O=C(COc1ccccc1Cl)NC(=S)N1CCc2ccccc21	-26.0%	-2.5%	?	1.12µM*	0.708µM*
CC(C)(C)C(=O)Nc1ccccc1N1CCN(C(=O)c2ccc(Cl)cc2)CC1	-8.9%	?	-16.7%	1.1%	11.8%
O=C(COc1ccccc1)NC(=S)N1CCc2ccccc21	4.4%	3.6%	-10.9%	2.51µM*	1.26µM*
CCOC(=O)C1=NN(C(=O)c2ccc(OC)cc2)C(O)(c2ccc(Cl)cc2)C1 (configuration not stated)	-8.6%	8.4%	?	?	10µM*
CC1=NN(C(N)=S)C(=O)C1N=Nc1ccc(Br)cc1 (configuration not stated)	·	·	·	1.26µM*	0.447µM*
CSc1ccc(S(=O)(=O)N2CCC(C(=O)NCC3CCCO3)CC2)cc1 (configuration not stated)	·	·	·	-5.8%	10.7%

Source: PubChem (National Center for Advancing Translational Sciences (NCATS))
